Experimental findings from PubChem BioAssay (NCI) are described below.

Molecules are shown by their SMILES. Compounds without any hit were thinned out: in the full panel of roughly 83,000, 20% have a hit.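 The endpoint reported here, percent growth, reads 100 for growth as untreated, 0 for no net growth and -100 for all cells dead.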 Unmarked numbers belong to inactive results. Calls of active or inactive are those of the source. The calls were made as follows: active = growth percent below 10; inactive = the rest.

Test systems include DU-145 prostate; K-562 leukemia; MALME-3M melanoma; MDA-MB-231 breast; RXF 393 renal; SF-268 CNS; SF-295 CNS; SF-539 CNS; UACC-257 melanoma; M14 melanoma.
Assay in all cases: NCI-60 one-dose screen, 48 h (100 = growth as untreated, 0 = no growth, -100 = all killed)
Common to all, as to conditions: 10 µM

`COc1ccc(C(=O)NC(=S)N2CCN(c3ncnc4c3cnn4-c3ccccc3)CC2)cc1`: the growth was 79.9% with DU-145 prostate; 62.7% with K-562 leukemia; 57.8% in the assay on MALME-3M melanoma; 80.2% in the assay on MDA-MB-231 breast; 49.9% in the assay on RXF 393 renal; 63.8% with SF-268 CNS. Moreover, the growth in the assay with SF-295 CNS was 57.8%; in the assay with SF-539 CNS, 32.3%; in the assay on UACC-257 melanoma it was 54.4%; with M14 melanoma it was 63.1%.

Take `CCOC(=O)C1NN(c2ccc(S(N)(=O)=O)cc2)c2nc3nc(-c4cccs4)cc(-c4cccs4)c3c(=O)n21` (stereo not given): the growth in the assay on DU-145 prostate was 91.6%; with K-562 leukemia, 83.3%; in the assay on MALME-3M melanoma, 86.1%; in the assay on MDA-MB-231 breast it was 88.8%; with RXF 393 renal, 51.6%; in the assay with SF-268 CNS it was 75%. Further, the growth in the assay with SF-295 CNS was 78.5%; in the assay on SF-539 CNS, 63.1%; in the assay with UACC-257 melanoma, 109%; in the assay on M14 melanoma, 74%.

For the molecule `CN1CCN(Cc2ccc(C(=O)Nc3cccc(Nc4ccc5cc(O)ccc5n4)c3)cc2C(F)(F)F)CC1`, the growth was -16.1% (active) with DU-145 prostate; -55.8% (active) with K-562 leukemia; -88.7% (active) with MALME-3M melanoma; -55% (active) in the assay with MDA-MB-231 breast; -87.8% (active) with RXF 393 renal; -26% (active) with SF-268 CNS. Besides, the growth is -96.9% (active) in the assay with SF-295 CNS, -95.5% (active) in the assay on SF-539 CNS, -79.1% (active) in the assay on UACC-257 melanoma and -40.2% (active) with M14 melanoma.

Regarding `O=C(Nc1ccc(F)c(Cl)c1)c1cc(-c2ccc(F)cc2F)ccc1O`, the growth in the assay with DU-145 prostate is 13.3%; in the assay with K-562 leukemia it was 6.16% (active); in the assay on MALME-3M melanoma, -28.6% (active); with MDA-MB-231 breast, -24.5% (active); in the assay on RXF 393 renal, -16.6% (active); in the assay on SF-268 CNS, 4.5% (active). The growth with SF-295 CNS is -82.1% (active); in the assay on SF-539 CNS it was -7.23% (active); in the assay with UACC-257 melanoma, -13.5% (active); in the assay on M14 melanoma it was 20%.

On to `C/C(=C\CC/C=C(\C)CC/C=C(\C)CC[C@@H](O)C(C)(C)O)CC/C=C(\C)CC[C@@H](O)C(C)(C)O`, for which the growth in the assay with DU-145 prostate is 63.7%; in the assay with K-562 leukemia, 10.4%; with MALME-3M melanoma it was 44.8%; in the assay with MDA-MB-231 breast, 61.4%; in the assay with RXF 393 renal, 16.5%; in the assay with SF-268 CNS, 57.5%. Besides, the growth in the assay on SF-295 CNS was 9.52% (active); in the assay on SF-539 CNS it was 43%; in the assay on UACC-257 melanoma, 21.1%; in the assay with M14 melanoma, 22.7%.

On to `CC(=O)Nc1ccc(-n2cnc3cc(-c4ccc(O)cc4)ccc32)cc1C`, for which the growth in the assay with DU-145 prostate was 60.8%; in the assay on K-562 leukemia it was 41.2%; in the assay with MALME-3M melanoma, 58.9%; with MDA-MB-231 breast, 49.3%; in the assay on RXF 393 renal, 43.4%; in the assay with SF-268 CNS, 53.1%. Moreover, the growth with SF-295 CNS was 52.8%; with SF-539 CNS it was 41.5%; in the assay with UACC-257 melanoma, 61.2%; in the assay with M14 melanoma it was 42.3%.

Regarding `Cc1ccc(CSc2nc(-c3ccc(F)cc3)c(C#N)c(=O)[nH]2)cc1`, the growth in the assay with DU-145 prostate was 101%; in the assay with K-562 leukemia, 91.1%; in the assay with MALME-3M melanoma it was 117%; in the assay with MDA-MB-231 breast, 104%; in the assay on RXF 393 renal it was 95.1%; with SF-268 CNS, 101%. Besides, the growth is 95.6% in the assay with SF-295 CNS, 101% with SF-539 CNS, 102% in the assay with UACC-257 melanoma and 116% in the assay with M14 melanoma.

For the molecule `N#Cc1c(NC(=O)c2cccc(C(F)(F)F)c2)sc2c1CCC(O)=C2`, the growth in the assay on DU-145 prostate was 50.1%; in the assay with K-562 leukemia it was 14.5%; with MALME-3M melanoma, 19.3%; with MDA-MB-231 breast, 39.6%; with RXF 393 renal, 50.7%; with SF-268 CNS, 38.6%. For the same molecule, the growth with SF-295 CNS is 35.3%; with SF-539 CNS, 48.1%; in the assay on UACC-257 melanoma it was 30.1%; with M14 melanoma, 36.8%.

Consider `COc1ccc([C@H]2C(C(=O)c3ccc(Cl)cc3)C3(N[C@@H]2c2ccccc2)C(=O)Nc2ccc(Cl)cc23)cc1` (stereo not given in full), for which the growth was 14.6% in the assay with DU-145 prostate; 3.72% (active) in the assay on K-562 leukemia; -10.6% (active) with MALME-3M melanoma; -68.3% (active) with MDA-MB-231 breast; -64.3% (active) in the assay on RXF 393 renal; 20.2% with SF-268 CNS. In addition, the growth in the assay on SF-295 CNS is -63.2% (active); in the assay with SF-539 CNS, -46.1% (active); in the assay with UACC-257 melanoma, 9.2% (active); in the assay with M14 melanoma it was 11%.

Take `O=C(c1ccc(Cl)cc1)C1[C@H](c2ccc(Br)cc2)[C@@H](c2ccccc2)NC12C(=O)Nc1ccc(Cl)cc12` (stereo not given in full): the growth in the assay on DU-145 prostate was -27.9% (active); in the assay on K-562 leukemia it was -31.2% (active); in the assay with MALME-3M melanoma it was -97.7% (active); with MDA-MB-231 breast it was -95.3% (active); with RXF 393 renal it was -88.8% (active); with SF-268 CNS it was -7.66% (active). Moreover, the growth in the assay with SF-295 CNS is -84% (active); in the assay on SF-539 CNS, -58.5% (active); in the assay on UACC-257 melanoma, -49.4% (active); in the assay on M14 melanoma, 6.42% (active).

Consider `C=C1CCC2C3(C)COC(c4c(F)cccc4F)OC3CCC2(C)C1CC(O)C1=CCOC1=O` (stereo not given), for which the growth is 68.1% with DU-145 prostate; 21.4% in the assay on K-562 leukemia; 96.3% in the assay with MALME-3M melanoma; 91.1% in the assay on MDA-MB-231 breast; 66.1% in the assay on RXF 393 renal; 98.5% in the assay on SF-268 CNS. The growth was 79.4% with SF-295 CNS, 57% with SF-539 CNS, 74.1% with UACC-257 melanoma and 53.9% in the assay on M14 melanoma.

On to `COC[C@@H](CC(C)C)N=C1NC(=O)/C(=C/c2ccc3ncsc3c2)N1`, for which the growth is 15.7% in the assay on DU-145 prostate; 11.8% in the assay on K-562 leukemia; 8.01% (active) in the assay on MALME-3M melanoma; 9.26% (active) in the assay with MDA-MB-231 breast; -36.9% (active) in the assay on RXF 393 renal; 16% in the assay with SF-268 CNS. The growth in the assay with SF-295 CNS is 23.2%; in the assay with SF-539 CNS, -20.5% (active); with UACC-257 melanoma it was 16.2%; with M14 melanoma it was 42.3%.
